Structures are written as SMILES. Records with an inconclusive call do not appear. Active and inactive are the calls of the source. The call rests on the fitted dose curve; in most records, active means well fitted inhibition curve with a large enough effect; inconclusive means small, poorly fitted or top-dose-only effect; inactive means flat fitted curve, though single readings scatter.
On the % scale 0 is the no-effect control and ±100 the full control effect.

This assay in a line: qHTS to identify inhibitors of the type 1 interferon - major histocompatibility complex class I in skeletal muscle: primary screen against the NCATS Pharmaceutical Collection (AID 1347407). The settings on record: human skeletal muscle cells, IFN-b-induced MHC-I HiBiT luminescence, 24 h; series mostly up to 45.9 µM; activity change, negative = inhibition: at the top concentration. The essentials:
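Immortalized human myoblasts (C25cl48) with HiBiT knocked into endogenous HLA-B*08:01 were stimulated with 4.0 ng/ml IFN-beta and treated with compounds ([…] top 46 uM) for 24 hrs at 37 C. HiBiT lytic luminescence read.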
For orientation: In qHTS, concentration-response curves come from the screen itself.
Take `NP(N)(=O)NC(=O)c1ccc(F)cc1`: the “activity change, negative = inhibition” value was -2.58% (inactive).

For `COc1ccc2c(c1OC)CN1CCc3cc4c(cc3C1C2)OCO4` (configuration not stated), the “activity change, negative = inhibition” value is -10.2% (inactive).

`C=C1CC[C@@]2(O)[C@H]3Cc4ccc(O)c5c4[C@@]2(CCN3CC2CC2)[C@H]1O5`: the “activity change, negative = inhibition” value is 1.42% (inactive).

Regarding `Clc1ccc(CCC(Cn2ccnc2)Sc2c(Cl)cccc2Cl)cc1` (configuration not stated), the “activity change, negative = inhibition” value was -4% (inactive).

With `CN1CCN(C(=O)O[C@H]2c3nccnc3C(=O)N2c2ccc(Cl)cn2)CC1`, the “activity change, negative = inhibition” value is 0.176% (inactive).

On to `CC(C)(C)NCC(O)c1cc(Cl)c(N)c(Cl)c1` (configuration not stated), for which the “activity change, negative = inhibition” value is -5.28% (inactive).

As for `FC(F)(F)c1cccc(C2=CCN(CCc3ccc4ccccc4c3)CC2)c1`, the “activity change, negative = inhibition” value is -0.004% (inactive).

Source of the values: PubChem BioAssay (NCATS).
